The test is described as follows: loss of vesicle association with mouse CD8+ T cells – mouse 2C CD8+ T cells, flow cytometry, dose response (AID 485284).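 Note: drosophila derived vesicles carrying Ld MHC with QL9 peptide plus B7-1 and ICAM-1; vesicle binding seen as anti-B7-1 PE fluorescence on CD8 gated cells.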 Conditions: 2C mouse CD8+ T cell-exosome binding; at 45 µM (top of the series).

Measured potencies and affinities stand elsewhere.

On to `CCN(CC)S(=O)(=O)c1ccc2c3c(cccc13)C(=O)N2`, for which the binding remaining, % of control was found to be 56.2%.
Regarding `Cc1ccsc1C(=O)OCC(=O)N1CCN(c2ccccc2)CC1`, the binding remaining, % of control is 129%.
Consider `Cc1nc2sc(C(c3ccccc3)N3CCN(c4ccccc4F)CC3)c(O)n2n1` (centres undefined), for which the binding remaining, % of control is 163%.
To `CCCCN(C(=O)COC(=O)c1ccc(C=O)cc1)c1c(N)n(CCC)c(=O)[nH]c1=O` belongs 50.1%; to `O=C(Cc1ccc2c(c1)OCCO2)Nc1cccc(S(=O)(=O)N2CCOCC2)c1`, 135%; to `Cc1ccc(S(=O)(=O)c2c(N)n(NC(=O)c3ccccc3C)c3nc4ccccc4nc23)cc1`, 100%.
Regarding `COc1ccc([C@H]2CC(=O)C=C(c3c(C)cc(C)cc3C)C2)cc1`, the binding remaining, % of control was found to be 56.3%.
With `O=C(CCC(=O)N1CCOCC1)NCc1cccc(C(F)(F)F)c1`, the binding remaining, % of control was found to be 64.2%.
As for `O=C(CN1C(=O)NC2(CCCCCC2)C1=O)N1CCN(c2ccccc2)CC1`, the binding remaining, % of control was 158%.
With `Cc1cccc(Nc2nc(-c3ccccn3)cs2)n1`, the binding remaining, % of control turned out to be 69.7%.
To `COc1ccc(NC(=O)[C@@H](NC(=O)c2ccccc2F)C(C)C)cc1S(=O)(=O)N1CCOCC1` belongs 84.7%; to `CCOC(=O)c1cnc(=O)[nH]c1C`, 189%.
Consider `CCOC(=O)C1(CC2CCCCO2)CCN(S(=O)(=O)c2ccc(C)s2)CC1` (centres undefined), for which the binding remaining, % of control is 105%.
For `CSc1cccc(NC(=O)CCCn2c(=O)c3cccn3c3cccnc32)c1`, the binding remaining, % of control was 87.5%.
On to `Cc1cccc(C(=O)OCC(=O)NN2C(=O)NC3(CCC(C)CC3)C2=O)c1O` (centres undefined), for which the binding remaining, % of control was 209%.
On to `O=C(COC(=O)C1(c2cccc(F)c2)CCCC1)NCc1ccc2c(c1)OCO2`, for which the binding remaining, % of control amounted to 72.1%.
To `N#Cc1cccc(NC(=O)CN2C(=O)NC3(CCCCCC3)C2=O)c1` belongs 176%; to `COC(=O)c1ccc(OC(=O)CS(=O)c2ccccc2[N+](=O)[O-])cc1` (centres undefined), 97.9%; to `O=C1N=C(N2CCOCC2)S/C1=C\c1cccs1`, 99.5%.

The values are drawn from PubChem BioAssay AID485284 (NMMLSC, 2010).
